Test results: PubChem BioAssay (Tox21)
Records with an inconclusive call do not appear. Unmarked numbers belong to inactive results. The source made the active and inactive calls. Calls come from the whole dose curve; as a rule, active = well fitted cell-killing curve with a large enough effect in the repeat runs; inconclusive = weak or mixed curves, or effect the other way; inactive = flat fitted curve, though single readings scatter.

Assay: qHTS RealTime-Glo MT Cell Viability Assay in HEK293 cells - 0 hour (AID 1224880); note: nearly all actives have a fitted effect of over 45% in size; for activity change, negative = cytotoxicity: top concentration of the series differs between compounds
Settings: RealTime-Glo luminescence; series mostly up to 76.8 µM; activity change, negative = cytotoxicity: at the top concentration
Outline: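 Cells were seeded together with NanoLuc luciferase and a prosubstrate that viable cells reduce to a luciferase substrate. After a 5 h incubation at 37 C/5% CO2, compounds were added and luminescence was measured repeatedly during 40 h of treatment.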
% is set by controls: 0 for no effect and ±100 for the full control effect; potency is the fitted concentration of half-maximal effect.

| SMILES | activity change, negative = cytotoxicity | Potency |
| --- | --- | --- |
| O=C(O)C[C@H](NC(=O)OCc1ccccc1)C(=O)O | -7.73% |  |
| CCCCCCCCCI | -0.474% |  |
| O=C=Nc1ccc(Cl)c(Cl)c1 | 17.3% |  |
| O=C1C(=O)c2ccccc2C(O)=C1C1CCC(c2ccc(Cl)cc2)CC1 (stereo not given) |  | 7.56 µM (active) |
| C[C@@H](O)[C@H]1C(=O)N2C(C(=O)O)=C([C@H]3CCCO3)S[C@H]12 | 10.9% [at 35.3 µM] |  |
| c1ccc(C[n+]2cccc3ccccc32)cc1 | 20.9% |  |
| CN(C)CCN1C(=O)c2ccccc2N(C)c2ccccc21 | 0.154% [at 35.3 µM] |  |
| CC(C)C=O | -0.972% |  |
| CCC1(CO)COCOC1 | -18% |  |
| Cc1cscn1 | 17.7% |  |
| C[C@H]1C[C@H](O)c2ccsc2S1(=O)=O | 3.84% [at 35.3 µM] |  |
| O=C(/C=C/c1ccccc1)OCCc1ccccc1 | 3.76% |  |
| CC1(C)[C@H](C(=O)O)N2C(=O)C[C@H]2S1(=O)=O | -0.922% [at 35.3 µM] |  |
| CC=C(Cl)Cl | -0.0512% |  |
| COC(=O)[C@H]1[C@H]2C[C@@H]3c4[nH]c5cc(OC)ccc5c4CCN3C[C@H]2C[C@@H](OC(=O)/C=C/c2ccc(O)c(OC)c2)[C@@H]1OC | -0.64% [at 35.3 µM] |  |
| NCCNCCO | 21.9% |  |
| N#CCc1ccc(Cl)cc1Cl | -1.76% |  |
| CCCCC(CC)CN (stereo not given) | 3.46% |  |
| CC(CN(C)C)C(C)(O)Cc1ccc(Cl)cc1 (stereo not given) | -13% [at 35.3 µM] |  |
| C[C@@]12CCC[C@H]1[C@@H]1CC[C@H]3C[C@@H](O)CC[C@]3(C)[C@H]1CC2 | 15.6% [at 35.3 µM] |  |

| SMILES | activity change, negative = cytotoxicity | Potency |
| --- | --- | --- |
| C[C@]1(Cn2ccnn2)[C@H](C(=O)O)N2C(=O)C[C@H]2S1(=O)=O | 8.06% [at 35.3 µM] |  |
| Cc1ccccc1N=C(N)Nc1ccccc1C | 7.33% |  |
| O=C(O)c1ccc(OCCCOc2ccc(C(=O)O)cc2)cc1 | -0.154% [at 35.3 µM] |  |
| CC1(C)S[C@@H]2[C@H](NC(=O)C(c3ccccc3)S(=O)(=O)O)C(=O)N2[C@H]1C(=O)O (stereo not given in full) | 1.63% [at 35.3 µM] |  |
| NC(=O)c1ccncc1 | -2.09% |  |
| CO[C@]1(NC(=O)CSC(F)F)C(=O)N2C(C(=O)O)=C(CSc3nnnn3CCO)CO[C@H]21 | -6.1% [at 35.3 µM] |  |
| CCCCN(CCN(CCCC)C(=O)N1CCOCC1)C(=O)N1CCOCC1 | -4.33% [at 35.3 µM] |  |
| O=C1CCCCCCCCCCOCCCCO1 | 4.4% |  |
| C=C(C)C(=O)OCCOCCOC(=O)C(=C)C | 11.1% |  |
| COC(=O)C1=C(C)NC(C)=C(C(=O)O[C@@H]2CCCN(Cc3ccccc3)C2)[C@@H]1c1cccc([N+](=O)[O-])c1 |  | 8.49 µM (active) |
| CCCCCC[C@@H](O)C/C=C\CCCCCCCC(=O)OCC(O)CO (stereo not given in full) | -8.86% |  |
| Cc1c(C)c2c(c(C)c1OC(=O)CCC(=O)OCCO)CC[C@@](C)(CCC[C@H](C)CCC[C@H](C)CCCC(C)C)O2 | -1.59% [at 35.3 µM] |  |
| O=C(Cn1ccnc1[N+](=O)[O-])NCCO | 5.6% [at 35.3 µM] |  |
| Cc1ccccc1S | -11.4% [at 35.3 µM] |  |
| CC[N+](CC)(CCNC(=O)C(=O)NCC[N+](CC)(CC)Cc1ccccc1Cl)Cc1ccccc1Cl | -0.788% [at 35.3 µM] |  |
| C=C1CCC2CC1C2(C)C (stereo not given) | -2.49% |  |
| CCCCCCC(C)(C)C(=O)O | 6.34% |  |
| Cc1ccc(C(C)(C)O)cc1 | -13.5% |  |
| CCCCCC#CC(=O)OC | 0.432% |  |
| CCCCCCCC/C=C\CCCCCCCCO | 2.1% |  |
